According to PubChem BioAssay (NCATS):
Results filed as inconclusive are left out. Where a call stands in place of a potency, no number is given. Values without a mark were called inactive. The source made the active and inactive calls. Calls come from the whole dose curve; as a rule, active = well fitted inhibition curve with a large enough effect; inconclusive = small, poorly fitted or top-dose-only effect; inactive = no such curve, though single readings can be large or run the other way.

Target: Retinaldehyde dehydrogenase 3 (Homo sapiens) (UniProt P47895)
Assay: qHTS for Inhibitors of the Aldehyde Dehydrogenase Family (ALDH1A3) Primary screen (AID 2061315)
Conditions: ALDH inhibition qHTS; series mostly up to 56 µM

Compound | Potency | activity change, negative = inhibition
CCC(C)C(=O)OC1CC(C)C=C2C=CC(C)C(CCC(O)CC(O)CC(=O)O)C21 (stereo not drawn) | inactive | 
C=C1CC2C(C)(CCC(=O)O)C(C(C)(C)O)CCC2(C)C2C(=O)OC(C)(C(=O)OC)C(=O)C12C (stereo not drawn) | inactive | 
CC(=O)OCC1OC(O[C@H]2CC[C@@]3(C)C(CC[C@]4(C)C3CC=C3[C@@H]5CC(C)(C)CC[C@]5(C(=O)O)CC[C@]34C)[C@]2(C)CO)C(O)C(O)C1OC1OC(C)C(O)C(OC2OCC(O)C(O)C2O)C1O (stereo partly drawn) | inactive | 
CCOP(=O)(Cc1ccc(C(=O)Nc2ccc(Br)cc2C#N)cc1)OCC | inactive | 
COCC1OC(OC(C)(C)C2CCC3(C)C=C(C4CCC5C4(C)CC(O)C4OC(C(C)(C)O)CCC45C)CCC3O2)C(NC(C)=O)C(O)C1O (stereo not drawn) | inactive | 
C#CCCCn1cc(-c2cccc3c2N[C@H](C)CC(=O)N3)cn1 | inactive | 
COC(=O)c1ccccc1O[C@@H]1O[C@H](CO)[C@@H](O)[C@H](O)[C@H]1O[C@@H]1O[C@@H](C)[C@H](O)[C@@H](O)[C@H]1O | inactive | 
CC(C)NCCCn1c(Sc2cc3c(cc2I)OCO3)nc2c(N)ncnc21 | inactive | 
COc1cc(CCc2ccccc2)c(C(=O)O)c2c1CC(C(C)(C)O)O2 (stereo not drawn) | inactive | 
COCCCNC(=O)c1ccc(Cn2c(=O)c3ccccc3n(Cc3ccc(C(C)C)cc3)c2=O)cc1 | inactive | 
C=C(C)[C@@H]1CC[C@]2(CO)CC[C@]3(C)[C@H](CC[C@@H]4[C@@]5(C)CC[C@H](O)C(C)(C)[C@@H]5CC[C@]43C)[C@@H]12 | inactive | 
CC1(O)CC(O)C2(O)C=COC(O[C@@H]3O[C@H](CO)[C@@H](O)[C@H](O)[C@H]3O)C12 (stereo partly drawn) | inactive | 
COc1ccc(C(O)C(C)OC2OC(CO)C(O)C(O)C2O)cc1 (stereo not drawn) | inactive | 
C=C1C(OC2OC(CO)C(O)C(O)C2O)CC2C(C)(C)C(O)CCC2(C)C1CC/C(C)=C\COC(=O)CC(=O)O (stereo not drawn) | inactive | 
O=C(/C=C/c1ccc(O)cc1)O[C@H]1[C@H](OC2CCCCC2O)O[C@H](CO)[C@@H](O)[C@@H]1O (stereo partly drawn) | inactive | 
N#Cc1ccc(N2N=C3c4ccc(C(=O)O)cc4CC[C@@H]3[C@@H]2C2CCCC2)cc1Cl | inactive | 
CC1(C)C2CC(OC3OC(COC4OCC(O)(CO)C4O)C(O)C(O)C3O)C1(C)CC2O (stereo not drawn) | inactive | 

Compound | Potency | activity change, negative = inhibition
Cc1noc(=O)c2ccc(NC(=O)C(O)(CC(C)(C)c3cccc4c3OCC4)C(F)(F)F)cc12 (stereo not drawn) | inactive | 
C[C@H]1/C=C/C=C/C=C/C=C/C=C/[C@@H](O)[C@H](C(=O)O)[C@H](O)C[C@H](O)CCC[C@H](O)C[C@H](O)C[C@H](O)[C@@H](C)C(=O)O[C@@H]1C | inactive | 
CC12CC(O)C(O)C=C1c1cc(O)cc(O)c1C(=O)O2 (stereo not drawn) | inactive | 
FC(F)(F)c1cc(-c2ncn(/C=C\c3nnco3)n2)cc(C(F)(F)F)c1 | inactive | 
CCOc1nc2cccc(C(=O)O)c2n1Cc1ccc(-c2ccccc2-c2nn[nH]n2)cc1 | inactive | 
C/C(=C\CCC(C)C1CC(O)C2(C)C3CCC4C(C)(C)C(OC5OCC(O)C(O)C5O)CCC45CC35CC(O)C12C)C(=O)O (stereo not drawn) | inactive | 
CC(=O)NCCCCn1c2c(c3ccccc31)C(=O)NCC2 | inactive | 
CCCCc1nc(C)c(CC(=S)N(C)C)c(=O)n1Cc1ccc(-c2ccccc2-c2nn[nH]n2)cc1 | inactive | 
CC(C)C(C#N)O[C@@H]1O[C@H](CO[C@@H]2O[C@@H](C)[C@H](O)[C@@H](O)[C@H]2O)[C@@H](O)[C@H](O)[C@H]1O (stereo partly drawn) | inactive | 
C[C@@H]1O[C@@H](O[C@H]2[C@H](O[C@H]3[C@H](O[C@H]4CC[C@@]5(CO)C(CC[C@]6(C)C5CC=C5C7CC(C)(C)C[C@@H](O)[C@]7(C)CC[C@]56C)C4(C)C)O[C@H](C(=O)O)[C@@H](O)[C@@H]3O)OC[C@@H](O)[C@@H]2O)[C@H](O)[C@H](O)[C@H]1O (stereo partly drawn) | inactive | 
C[C@@H]1N[C@H]2N(C1=O)c1ccccc1[C@@]2(O)C[C@@H]1C(=O)N[C@@H](C)c2nc3ccccc3c(=O)n21 | inactive | 
CSCC1OC(n2cnc3c(=O)[nH]cnc32)C(O)C1O (stereo not drawn) | inactive | 
C=C1CC23CC1(O)CCC2C1=CC2OC(=O)C(C)(C2O)C1C3C(=O)O (stereo not drawn) | inactive | 
CO[C@@H]1[C@H](O)CCC2(CO2)[C@H]1[C@@]1(C)O[C@@H]1CC=C(C)C (stereo partly drawn) | inactive | 
H-DPPDPDRFYGMM-NH2 | inactive | 
CC1(C)C[C@H]2C3=CCC4[C@@]5(C)CC[C@H](O[C@H]6O[C@H](C(=O)O)[C@@H](O)[C@H](O)[C@H]6O[C@H]6O[C@H](CO)[C@@H](O)[C@H](O)[C@H]6O[C@@H]6O[C@H](CO)[C@@H](O)[C@H](O)[C@H]6O)[C@](C)(CO)C5CC[C@@]4(C)[C@]3(C)CC[C@@]2(C)[C@H](O[C@@H]2OC[C@H](O)[C@H](OC3O[C@H](CO)[C@@H](O)[C@H](O)[C@H]3O)[C@H]2O)[C@@H]1O (stereo partly drawn) |  | 14.7% [at 11.2 µM]
